In PubChem BioAssay AID1458 (National Center for Advancing Translational Sciences (NCATS), 2008):
The whole screen tested about 210,000 compounds, of which about 5,900 (2.8%) were called active. Another 5% or so got no clear call; they are omitted. Calls follow the shape of the dose curve; as a rule, active = well fitted activation curve with a large enough effect; inconclusive = small, poorly fitted or top-dose-only effect; inactive = no such curve, though single readings can be large or run the other way. Many of the other results were omitted from the sample, so actives are more common in it than they were.

Test: qHTS Assay for Enhancers of SMN2 Splice Variant Expression; also: nearly all actives have a fitted effect of over 55% in size; as to activity change, positive = activation: % of control where 0% means no effect
Conditions: HEK293 SMN2-luciferase splicing reporter, luminescence, 30-36 h; series mostly up to 46.1 µM; activity change, positive = activation: at the top concentration
In short: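 HEK293 cells carry an SMN2 […]–luciferase reporter in which exon 7 inclusion puts luciferase in frame. Cells were plated 10-12 h before compound addition, then incubated 30-36 h at 37C. ONE-Glo luminescence was read; sodium butyrate at 4.5 mM final served as control.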
Potency is read from the fitted curve at half-maximal effect.

Activity change, positive = activation, inactive:
COc1ccc2c(c1)Cc1sc(NC(=O)c3ccccc3Br)nc1-2 -19.7%
COc1ccc(N2CCN(c3cc(C)nc4nncn34)CC2)cc1 -15.9%
O=C(Cn1ncc2c3ccccc3n(Cc3ccccc3)c2c1=O)NCc1ccccn1 11.5%
O=C(NCc1cccnc1)c1cccc(-c2cc3ccccc3oc2=O)c1 -47.8%
CCOC(=O)c1c(C)oc2ccc(N(C(=O)c3ccncc3)S(=O)(=O)c3ccc(CC)cc3)cc12 -21.7%
CCN(CC)S(=O)(=O)c1cccc(C(=O)Nc2ccccc2)c1 -30.2%
CCOc1ccc(/C=C(\C#N)c2nc3ccccc3c(=O)[nH]2)cc1OC 6.78%
NC(=S)N/N=C/c1ccc([N+](=O)[O-])cc1 -8.3%
CCSc1ccccc1C(=O)Nc1ccc2c(c1)OCO2 27.2%
COc1ccc(-c2cc(C(F)(F)F)nc(SCC(=O)N(C)Cc3ccccc3)n2)cc1OC -25.9%
CNC(=O)CSc1nnnn1-c1ccc(C)cc1C -16.8%
Cn1c(=O)c2sccc2n2c(CCC(=O)NCc3ccccc3Cl)nnc12 1.76%
Nc1nonc1-c1noc(-c2ccc(Br)o2)n1 9.38%
COc1cc(Cl)c(C)cc1NC(=O)CCc1nc2cccnc2n1Cc1cccs1 -6.37%
COc1cccc(CNC(=O)C(NS(=O)(=O)c2ccc3nc(C)sc3c2)C(C)C)c1 (stereo not drawn) -7.88%
N#Cc1c(NC(=O)CCCl)sc2c1CCCCC2 3.56%
COc1ccc(-c2nc3ccccc3s2)cc1NC(=O)COc1ccccc1C 8.11%
COc1cccc2cc(-c3nc(Cl)c4c5c(sc4n3)CC(C)CC5)c(=O)oc12 (stereo not drawn) 7.63%
Cc1c(C(N)=O)sc2ncn(CCOc3ccccc3)c(=O)c12 4.68%
CC(=O)C1C(c2ccc(Cl)cc2)NC(=O)NC1(O)C(F)(F)F (stereo not drawn) 7.08%
O=S(=O)(c1ccc(C2CCCCC2)cc1)N1CCN(c2ccc(Cl)c(Cl)c2)CC1 -6.14%
COc1ccc(OC)c(-c2csc(-c3c(N)c(C(=O)c4ccccc4)n4ccccc34)n2)c1 -0.921%
Cc1ccc(S(=O)(=O)c2nnn3c2nc(N2CCN(c4ccccc4F)CC2)c2cc(Cl)ccc23)cc1C -3.67%
O=C(NCCC1=CCCCC1)c1ccc(Cl)c([N+](=O)[O-])c1 9.41%
O=C(COc1ccc(Cl)cc1)N(Cc1ccco1)Cc1ccco1 -7.98%
CCc1cccc(OC2OC(CO)C(O)C(O)C2NC(C)=O)c1 (stereo not drawn) 26.1%
O=C(CC1Oc2ccccc2NC1=O)NCc1ccc(F)cc1 (stereo not drawn) 10.9%
CCn1c2ccccc2c2cc(NC(=O)COc3ccc(C)cc3C)ccc21 -3.35%
COc1cccc(C(=O)Nc2nc3ccc(S(C)(=O)=O)cc3s2)c1 18%
O=C(CSc1nnc(Nc2ccccc2)s1)Nc1cccnc1Cl 5.82%
Cc1cccc(NC(=O)Nc2nnc(-c3ccccc3)o2)c1 -14%
Cc1cc(NC(=O)c2cccc(Cl)c2)ccc1-c1cc2ccccc2oc1=O -3.74%
Cc1ccc(C(=O)COc2cccc(NC(=O)c3ccco3)c2)cc1 -40.6%
Cc1cc(NS(=O)(=O)c2ccc(NC(=O)c3ccccc3C)cc2)nc(C)n1 -6.19%
Cc1ccc(Cl)cc1N(C)C(=O)Cn1nc(Cc2cccnc2)c2ccccc2c1=O -1.29%
Cc1cc(-c2csc(N)n2)c(C)n1Cc1ccccc1 -2.13%
Cc1cccc2c1-c1sc(C(=O)Nc3ccc(F)cc3F)cc1CO2 -7.99%
O=C(Nc1cccc(NC(=O)c2ccc(Br)cc2)c1)c1ccccc1 1.19%
CCOC(=O)CSc1nc2ccc(C)cc2[nH]1 -0.138%
CCN(CC)CCNC(=O)Cn1ncc2c3ccccc3n(Cc3ccccc3C)c2c1=O -8.03%
Cc1ccc(-c2ccc(CCC(=O)O)n2-c2ccc(C(N)=O)cc2)cc1 1.29%
COc1ccc(CN2C(=O)C(NC(=O)c3cccc(C)c3)(C(F)(F)F)N=C2c2ccccc2)cc1 (stereo not drawn) -6.05%
CCN(C(=O)Cn1cc(S(=O)(=O)N2CCN(c3ccccc3F)CC2)c2ccccc2c1=O)c1ccc(C)c(C)c1 7.16%
Cc1cccc(OCC(O)Cn2c(=N)n(CCN3CCOCC3)c3ccccc32)c1 (stereo not drawn) -2.16%
Cc1ccc(S(=O)(=O)N(Cc2nc(-c3ccc(Cl)cc3)no2)C2CCCCC2)cc1 -9.98%
COc1ccc(S(=O)(=O)c2c(Nc3cccc(Cl)c3)sc(C(=O)c3ccccc3)c2N)cc1 -25.5%
Cc1cc(NC(=O)C2CCC(CNS(=O)(=O)c3ccc(Br)s3)CC2)ccc1Br (stereo not drawn) -18.2%
Cc1ccc(C)c(Nc2nnc(-c3ccc(C)c(S(=O)(=O)N4CCCCC4)c3)c3ccccc23)c1 -14.7%
O=C(Cc1nn[nH]n1)NCCC1=CCCCC1 19.6%
Cc1cc(-c2ccccc2)n2nc(C)c(-c3ccccc3)c2n1 -18.7%
Cc1ccc(OCCn2c(CNc3ccccc3C)nc3ccccc32)cc1 4.39%
Cc1ccc(-n2c3nc(=O)[nH]c(=O)c-3cc3c(Cl)cccc32)cc1 1.85%
c1ccc2sc(SCCSc3nc4ccccc4s3)nc2c1 -8.26% [at 9.22 µM]
CCCc1ccc(-c2csc(NC(=O)Cc3cccs3)n2)cc1 -91.3%
Cc1cc2c(=O)n(C)c(SCC(=O)c3cc4ccccc4o3)nc2s1 -1.87%
COc1cc(C(=O)OCc2ccc([N+](=O)[O-])cc2)cc(OC)c1OC -2.26%
COc1ccc(/C=C(\C#N)C(=O)ONC2=NCCCCC2)cc1 -13.8%
O=C(NCCCO)c1nn(-c2ccc(Cl)cc2)nc1CO -6.62%
CCc1nn(CC(=O)N2CCN(c3cccc(C(F)(F)F)c3)CC2)c(=O)c2cc3occc3n12 7.08%
COC(=O)c1ccc(OC)c(Cn2c(=O)n(Cc3ccccc3)c(=O)c3c2c2cc(OC)ccc2n3C)c1 -3.23%
O=C(Nc1ccc(O)c(-c2nc3ccccc3o2)c1)c1ccc(-c2cccc(Cl)c2)o1 -8.85%
COc1cccc(NC(=O)CCNS(=O)(=O)c2ccc3c(c2)oc(=O)n3C)c1 -7.42%
Cc1cc(C)c2oc(C(=O)Nc3ccc(S(=O)(=O)N(C)c4ccccc4)cc3)cc(=O)c2c1 -2.61%
Cc1ccccc1Nc1nnc(SCC(=O)c2cc3ccccc3o2)s1 -3.61%
Cc1cccc(NC(=O)CSc2nc3c(oc4ccccc43)c(=O)n2-c2ccc(F)cc2)c1 10.2%
Cc1cc(C)c2oc(C(=O)Nc3c(C(=O)Nc4ccccc4)oc4ccccc34)cc(=O)c2c1 -0.706%
COc1ccc(CC(=O)c2ccc(O)cc2O)cc1OC 19.7%
COc1cccc(CNC(=O)Cn2ncn3c(cc4ccccc43)c2=O)c1 5.36%
CC(C)c1ccc(NS(=O)(=O)c2ccc3[nH]cc(C(=O)NC4CCCC4)c(=O)c3c2)cc1 1.67%
CCc1cc2c(cc3c(=O)n(CC(=O)NCCc4ccc(OC)c(OC)c4)ncn32)s1 -1.71%
CCOc1ccc(-c2cc3nc(C4CCN(C(=O)OC(C)(C)C)CC4)c(C(=O)Nc4cccc(CC)c4)cn3n2)cc1 6.72%
O=C(NNc1ncnc2c1cnn2-c1ccccc1)c1ccco1 -26.9%
c1ccc(-c2[nH]ncc2-c2nc3ccccc3[nH]2)cc1 23.7%
Cc1ccc(-c2cc(N)n(Cc3cccc(Cl)c3)n2)cc1 -34%
COc1ccc(C)cc1-n1c(-c2ccc(C)cc2)cc2c1CC(C)(C)CC2=O 10.6%
COc1ccc(CNC(=O)c2cc3c(-c4ccccc4F)nn(C)c3s2)c(OC)c1 -4.64%
COC(=O)N1C(/C=C/C=C/c2ccc(OC)cc2)=Cc2ccccc2C1CC(C)=O (stereo not drawn) -7.94% [at 9.22 µM]
COc1cccc(-c2nnc(SCC(=O)N3CCC(C)CC3)o2)c1 9.23%
O=C(c1cccc2ccccc12)N1CCN(c2ccccc2F)CC1 -6.5%
COC(=O)c1ccccc1NC(=O)Cn1c(=O)n(-c2cccc(C(F)(F)F)c2)c(=O)c2c(C)c(C)sc21 1.12%
CC(C)C(=O)Nc1ccc(C(=O)NNC(=O)c2cccs2)cc1 15.1%
O=C(NCc1ccccc1)c1cc(-c2cccc(Cl)c2)on1 0.862%
COc1ccc(-n2c(C)cc(C(=O)CSc3nnc(-c4cccs4)o3)c2C)cc1 -65.5%

Potency, active:
COc1cc(SC)ccc1C(=O)Nc1cc(C)ccn1 2.24 µM
COc1ccc(N=Cc2c(O)[nH]c3ccccc23)cc1OC 14.1 µM
COc1cc(/C=N/n2c(C)n[nH]c2=S)ccc1OCc1ccccc1 12.6 µM
CCNc1nc(-c2cc3ccccc3o2)cs1 3.16 µM
CCOc1cccc(C(=O)Nc2nnc(-c3cccs3)s2)c1 12.6 µM
COc1ccc(/C=N/Nc2nc3ccccc3o2)cc1OC 6.31 µM
O=C(Nc1nnc(C2CC2)s1)c1ccccn1 2.82 µM
Cc1ccsc1C(=O)N/N=C/c1ccc([N+](=O)[O-])cc1 12.6 µM
O=C(CCc1ccccc1)Nc1cccc(-c2nnc(-c3ccco3)o2)c1 12.6 µM
N#Cc1ccccc1NC(=O)c1cccc(COc2ccc(Cl)cc2Cl)c1 0.794 µM
O=C(NC1CC1)c1ccc(-c2ccccc2)cc1 11.2 µM
Cc1ccnc(Nc2nc3ccccc3s2)n1 3.55 µM
Cn1nnc2cc(C(=O)NCCC3=CCCCC3)ccc21 11.2 µM
COC(=O)CCC(=O)N1CCCC(CO)(Cc2ccccc2)C1 (stereo not drawn) 14.1 µM
COc1ccc(-c2csc(NC(=O)COC(=O)Cc3ccc(Cl)cc3Cl)n2)cc1 11.2 µM
O=C(O)C1CCN(C(=O)OCc2ccccc2)CC1 17.8 µM
N#Cc1c(NC(=O)C2CCCO2)sc2c1CCCCC2 (stereo not drawn) 6.31 µM
COc1ccc(-c2csc(-c3cccs3)n2)cc1OC 14.1 µM
COc1cccc(/C=C/C(=O)Nc2ccc3c(c2)OCCO3)c1 11.2 µM
O=C(NCCc1c[nH]c2ccccc12)c1cc2ccccc2oc1=O 17.8 µM
